Measurements reported in PubChem BioAssay AID624305 (National Center for Advancing Translational Sciences (NCATS), 2012).
Records with an inconclusive call do not appear. The source made the active and inactive calls. Calls follow the shape of the dose curve; as a rule, active = well fitted activation curve with a large enough effect; inconclusive = small, poorly fitted or top-dose-only effect; inactive = no such curve, though single readings can be large or run the other way.

test: qHTS assay for re-activators of p53 using a Luc reporter: Hit Validation; conditions: p53-responsive luciferase reporter cells, luminescence, H1299 line expressing heat-sensitive Ala138Val p53; series mostly up to 46.1 µM; activation: at the top concentration; also: nearly all actives have a fitted effect of over 75% in size; as to activation: 0% is about no effect
In short: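 Hit confirmation with a 1:5 dilution series, at 37 deg C for 24 hrs, in H1299 cells co-expressing temperature-sensitive p53-A138V and p53-responsive luciferase. Nocodazole served as control; luminescence read after 10 min with detection reagent.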
Potency is read from the fitted curve at half-maximal effect.

Potency, active:
c1ccc(-c2csc(Nc3ncccn3)n2)cc1 2310 nM, c1ccc(-c2nnc(-c3ccccn3)nc2NC2CCCCC2)cc1 18400 nM, CC(/C=N/Nc1nc2ccccc2[nH]1)=C\c1ccccc1 651 nM, C=CCNc1nc(-c2cc3ccccc3o2)cs1 651 nM, O=C(N/N=C(\c1ccccc1)c1cccnc1)c1cccc(F)c1 16400 nM, COC(=O)c1ccc(-c2nc(-c3cccs3)no2)cc1 146 nM, CN(C)c1ccc(NC(=O)CCCc2ccccc2)cc1 1460 nM, O=C(Nc1ccc2ccccc2c1)c1ccc(Cl)cc1Cl 291 nM, COc1cccc(-c2nc3cc(C)ccc3o2)c1 411 nM, O=C1CC(c2ccc3c(c2)OCCO3)Oc2ccc([N+](=O)[O-])cc21 (stereo not drawn) 2590 nM, Cc1ccc2cc3c(N)c(C(=O)N4CCOCC4)sc3nc2c1 1030 nM, CC(=O)NC1=C(Nc2ccc(N(C)C)cc2)C(=O)c2ccccc2C1=O 9200 nM, O=c1oc(-c2ccc(O)c(O)c2)cc2cc(O)cc(O)c12 11600 nM, CCc1cc2c(=O)c(-c3ccc4c(c3)OCCO4)coc2cc1OS(C)(=O)=O 4610 nM, CC(C)(C)c1ccc(/C=C2\SC(=O)N(CCNC(=O)c3cccc(S(=O)(=O)N4CCOCC4)c3)C2=O)cc1 1840 nM

activation, inactive:
COc1ccccc1Oc1c(C)oc2c(CN(C)C)c(O)ccc2c1=O -21.9%, CCCCOC(=O)c1ccc(NC(=O)CSc2nncn2C)cc1 41.1%, COC(=O)C1=C(C(=O)c2ccccc2)C(c2ccc(OC)c(OC)c2)Nc2nnnn21 (stereo not drawn) 7.81%, Cc1ccc(CCc2nnc(SCC(=O)Nc3cccc(Cl)c3)n2-c2ccccc2)o1 -16.1%, COc1ccc2oc(C(=O)OCC(=O)NCCN3C(=O)CSC3=O)c(C)c2c1 -18.8%, CCOc1ccc2c(c1)C(C)=CC(C)(C)N2S(=O)(=O)c1ccc(NC(C)=O)cc1 38%, COc1ccccc1C(=O)CSc1nccn1C 31.8%, CCOc1ccc(NC(=O)C(c2ccccn2)N(C(=O)CCl)c2ccc(OC)cc2)cc1 (stereo not drawn) 40.6%, CC(C)C(=O)NC(c1cccs1)c1cc([N+](=O)[O-])c2cccnc2c1O (stereo not drawn) -2.08%, Cc1cccc(N2CCN(S(=O)(=O)c3ccc4c(c3)CCC(=O)N4)CC2C)c1 (stereo not drawn) -12%, NNC(=O)c1cccc(O)c1 0%, Cc1ccc(C)c(OCC(O)CN2C(C)CCCC2C)c1 (stereo not drawn) 24%, COc1cc(NC(=O)CN2C(=O)COc3ccc(S(=O)(=O)N4CCCC4)cc32)cc(OC)c1 -4.69%, COc1ccc(CCNC2CCC(c3ccccc3)CC2)cc1 (stereo not drawn) -6.77%, N#Cc1cccc(N=Cc2c(O)ccc3ccccc23)c1 -9.9%, Cc1cc(C)c2nc(NNC(=O)c3ccc(S(=O)(=O)N4CCc5ccccc5C4)cc3)sc2c1 352%, C/C(=N\NS(=O)(=O)c1ccc(Cl)cc1)c1ccc(NC(=O)c2ccco2)cc1 24.5%, O=C(NCc1ccc(-c2nc3ccccc3s2)cc1)c1cc2ccccc2o1 -4.17%, c1ccc2cc3c(NCCN4CCOCC4)ccnc3cc2c1 11.5%, CC(=O)c1c(C)[nH]c(C(=O)OCC(=O)c2ccc(C)s2)c1C 44.3%, C#CCn1c(=NC(=O)c2cccs2)sc2cccc(OCC)c21 -7.81%, O=C(c1cccc(S(=O)(=O)NCc2ccc3c(c2)OCO3)c1)N1CCCC1 -4.69%, O=C(Nc1ccc(Cl)cc1)Nc1nnc(SCc2ccccc2)s1 41.1%
